The entries come from a sample that favours hits as a whole.
CHX counter: Cycloheximide Counterscreen for Small Molecule Inhibitors of Shiga Toxin; cell reporter, cycloheximide protein synthesis inhibition counterscreen; max response, %; actives 12% (n = 300,000); AID 2314, 2010; in the data active = max response mostly above about 13%, no sharp cut-off; inactive = mostly below about 14%; also: read at 38.3 µM for the half of the compounds with a filed dose
VACV mCherry inh: qHTS for Stage-Specific Inhibitors of Vaccinia Orthopoxvirus: mCherry Reporter Primary qHTS; Vaccinia virus mCherry reporter infection, fluorescence; Potency, µM (series often up to 36.5 µM), actives largely listed as inhibitors; actives 0.63% (n = 310,000); AID 720579, 2013; calls by dose curve; tested in A549 cells; also: nearly all actives have a fitted effect of over 35% in size
MARV entry inh: qHTS for inhibitors of binding or entry into cells for Marburg Virus; Marburg virus pseudotyped entry inhibition, cell reporter; Potency, µM (doses to about 37.8 µM), most hits filed as inhibitors; actives 1.8% (n = 300,000); AID 540276, 2011; calls by dose curve; tested in HEK293 cells
VACV Venus inh: qHTS for Stage-Specific Inhibitors of Vaccinia Orthopoxvirus: Venus Reporter Primary qHTS; AID 720580, 2013; Potency, µM (top dose mostly 36.5 µM), most hits filed as inhibitors; actives 0.46% (n = 330,000); Vaccinia virus Venus reporter expression, fluorescence; calls by dose curve; tested in A549 cells; also: nearly all actives have a fitted effect of over 30% in size
Shiga toxin inh: A qHTS for Small Molecule Inhibitors of Shiga Toxin. Vero cells, Shiga toxin protein synthesis inhibition reporter. inhibition, % at 38.7 µM. actives 9.2% (n = 290,000). AID 2315, 2010; in the data active = inhibition mostly above about 28%, no sharp cut-off; inactive = mostly below about 43%
LASV entry inh: qHTS for Inhibitors of binding or entry into cells for Lassa Virus; Potency, µM (highest dose often 37.9 µM), actives largely listed as inhibitors; Lassa virus pseudotype entry inhibition, cell reporter; actives 1.2% (n = 300,000); calls by dose curve; tested in HEK293 cells; also: nearly all actives have a fitted effect of over 50% in size
Hits are given with their value; [ ] = dose if it differs, or a comment.

Results for O=C(NCc1cccnc1)Nc1ccc(Br)cc1 ?
CHX counter: 30; Shiga toxin inh: inactive

Results for C/C(=N\NC(=O)c1ccc2c(c1)OCO2)c1ccc(NC(=O)CCCC(=O)O)cc1 ?
CHX counter: 34; VACV mCherry inh: inconclusive; MARV entry inh: inconclusive; VACV Venus inh: inactive; Shiga toxin inh: 57; LASV entry inh: inactive

What do the screens show for `CN(C)C(=O)CSc1cccc2cccnc12`?
CHX counter: 12; MARV entry inh: inconclusive; VACV Venus inh: inconclusive; Shiga toxin inh: inactive; LASV entry inh: inactive

Results for Cc1ccccc1Cn1c(SCc2ccc(C(=O)NC(C)c3ccccc3)cc2)nc2ccncc21 (configuration not stated) ?
VACV mCherry inh: inconclusive; MARV entry inh: inconclusive; VACV Venus inh: inconclusive; LASV entry inh: inactive

What do the screens show for `Cc1ccc(NC(=O)Cn2c(O)c(N=NC(N)=S)c3ccccc32)cc1`?
CHX counter: inactive; VACV mCherry inh: inconclusive; MARV entry inh: 8.91µM; VACV Venus inh: 0.282µM; Shiga toxin inh: inactive; LASV entry inh: inconclusive

How did O=C(NCc1ccccn1)Nc1ccc(Br)cc1 do in these assays?
CHX counter: 12; Shiga toxin inh: 29

What do the screens show for `Clc1ccc(-c2cc(C3CCNCC3)[nH]n2)cc1`?
CHX counter: inactive; VACV mCherry inh: inactive; MARV entry inh: inconclusive; VACV Venus inh: inactive; Shiga toxin inh: inactive; LASV entry inh: inactive

How did CC(=O)Nc1ccc(NC(=O)COC(=O)c2n[nH]c3ccccc23)cc1 do in these assays?
CHX counter: inactive; VACV mCherry inh: inactive; VACV Venus inh: inactive; Shiga toxin inh: inactive

What do the screens show for `NC(=O)c1ccccc1NC(=O)CN1CCCCCC1`?
CHX counter: inactive; VACV mCherry inh: inactive; MARV entry inh: inactive; VACV Venus inh: inactive; Shiga toxin inh: inactive; LASV entry inh: inconclusive

Results for Cc1noc(C)c1C(=O)Nc1nc2ccc(Cl)cc2s1 ?
CHX counter: 41.9; Shiga toxin inh: 89.2

Results for N#C/C(=C\C1CC=CCC1)c1nc2ccccc2[nH]1 (configuration not stated) ?
CHX counter: 27; MARV entry inh: inconclusive; Shiga toxin inh: inactive; LASV entry inh: inconclusive

Results for COc1ccc(Br)cc1S(=O)(=O)N1CCCC1 ?
CHX counter: 30; VACV mCherry inh: inactive; MARV entry inh: inactive; VACV Venus inh: inactive; Shiga toxin inh: 54; LASV entry inh: inactive

Results for CC(C)N(C(=O)[C@H]1C[C@H](CC(=O)NCCC2=CCCCC2)C(=O)N2CCc3c([nH]c4cc(-c5ccco5)ccc34)[C@]12C)C(C)C ?
VACV mCherry inh: 10µM; VACV Venus inh: 11µM

Results for O=C(Cc1ccccc1)NCCSC1CCCCC1 ?
CHX counter: 31; Shiga toxin inh: 58

What do the screens show for `O=C(c1cc2cc(Br)ccc2o1)N1CCN(c2ccccc2)CC1`?
CHX counter: 51; VACV mCherry inh: inactive; MARV entry inh: inactive; VACV Venus inh: inactive; Shiga toxin inh: 78; LASV entry inh: inactive

What do the screens show for `O=C(NN=C1CCC(c2ccccc2)CC1)c1ccccc1-n1cccc1` (configuration not stated)?
CHX counter: inactive; VACV mCherry inh: inactive; MARV entry inh: inactive; VACV Venus inh: inactive; Shiga toxin inh: inactive; LASV entry inh: inactive

Results for CN1CCN(c2ccc(-c3nc(-c4ccccc4)no3)cc2[N+](=O)[O-])CC1 ?
VACV mCherry inh: inactive; MARV entry inh: inactive; VACV Venus inh: inactive; LASV entry inh: inconclusive

What do the screens show for `Cc1ccc(NC(=O)c2ccccc2OCC(=O)c2ccccc2)cc1`?
CHX counter: inactive; MARV entry inh: inactive; Shiga toxin inh: inactive; LASV entry inh: inactive

Results for CC1CCCN(C(=O)CSCC(=O)Nc2nc(-c3cccs3)cs2)C1 (configuration not stated) ?
CHX counter: inactive; VACV mCherry inh: inconclusive; VACV Venus inh: inconclusive; Shiga toxin inh: inactive

Results for COc1cccc(-n2c(=O)c3cc(OC)c(OC)cc3n(CC(=O)Nc3ccccc3)c2=O)c1 ?
VACV mCherry inh: inactive; MARV entry inh: inactive; VACV Venus inh: inactive; LASV entry inh: inactive

Results for COc1ccc(N2C(=O)C3CCCN3C2=S)cc1 (configuration not stated) ?
CHX counter: inactive; VACV mCherry inh: inactive; MARV entry inh: inactive; VACV Venus inh: inactive; Shiga toxin inh: inactive; LASV entry inh: inactive

Results for CC1CCc2onc(C(=O)Nc3ccc(Cl)cc3)c2C1 (configuration not stated) ?
VACV mCherry inh: inactive; VACV Venus inh: inactive; LASV entry inh: inconclusive

What do the screens show for `Clc1ccccc1OCc1nnc(-c2ccccc2Br)o1`?
CHX counter: 52.2; VACV mCherry inh: inactive; MARV entry inh: inactive; VACV Venus inh: inactive; Shiga toxin inh: 120.2; LASV entry inh: inconclusive

How did O=C(Nc1nc2ccccc2s1)c1cccc(N2C(=O)CCC2=O)c1 do in these assays?
CHX counter: inactive; VACV mCherry inh: inactive; MARV entry inh: inactive; VACV Venus inh: inactive; Shiga toxin inh: inactive; LASV entry inh: inactive

How did O=C(Nc1cccc(O)c1)c1cccc(S(=O)(=O)N2CCCC2)c1 do in these assays?
CHX counter: inactive; MARV entry inh: inactive; VACV Venus inh: inactive; Shiga toxin inh: inactive; LASV entry inh: inactive

Results for O=C1CCCCc2cc(O)c(O)cc21 ?
VACV mCherry inh: inactive; VACV Venus inh: inactive

Results for O=C(CCl)Nc1cn(-c2ccccc2)nc1-c1ccccc1 ?
CHX counter: 38.9; MARV entry inh: 16.4µM; Shiga toxin inh: inactive; LASV entry inh: 4.11µM

What do the screens show for `CCOc1ccc(N2Cc3ncccc3C2=O)cc1`?
CHX counter: 47; MARV entry inh: inconclusive; Shiga toxin inh: 137; LASV entry inh: inconclusive

Results for CC1=NN(C(N)=S)C(=O)C1N=Nc1c(C)cc(C)cc1C (configuration not stated) ?
CHX counter: inactive; VACV mCherry inh: inactive; MARV entry inh: inactive; VACV Venus inh: inactive; Shiga toxin inh: inactive; LASV entry inh: inactive

How did O=C(CCC1CCCC1)Nc1ccc([N+](=O)[O-])cn1 do in these assays?
CHX counter: 35; VACV mCherry inh: inactive; MARV entry inh: inconclusive; VACV Venus inh: inactive; Shiga toxin inh: 54; LASV entry inh: inactive

How did O=C(COC(=O)Cc1ccc(Br)cc1)NC1CCCC1 do in these assays?
VACV mCherry inh: inactive; MARV entry inh: inactive; VACV Venus inh: inactive; LASV entry inh: inactive

Results for O=C(CN1CCOCC1)N/N=C/c1c(O)ccc2ccccc12 ?
CHX counter: inactive; VACV mCherry inh: inconclusive; MARV entry inh: inconclusive; VACV Venus inh: inconclusive; LASV entry inh: 11.2µM

What do the screens show for `COC(=O)c1ccc(NN=Nc2ccc(C)cc2)cc1`?
CHX counter: 59.4; VACV mCherry inh: inactive; MARV entry inh: inactive; VACV Venus inh: inactive; Shiga toxin inh: 46.9; LASV entry inh: inconclusive

What do the screens show for `COc1ccc(OC)c(-c2nnc3n(CCc4ccccc4)c(=O)c4ccccc4n23)c1`?
VACV mCherry inh: inactive; MARV entry inh: inactive; VACV Venus inh: inactive; LASV entry inh: inactive

Bioassay records: PubChem, National Center for Advancing Translational Sciences (NCATS)
